An excerpt weighted towards active compounds, which were near 4.8% of everything screened.
ssDAF-12 act – activates DAF-12 receptor from parasite S. stercoralis | 1% of 370,000 active | HEK293 ssDAF-12/GRIP1 lit1-tk-luc reporter, luminescence; % of 3 µM dafachronic acid response | activation, % at 6.8 µM;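 active means activation above the mean over all tested compounds plus 3 SD, cut at about 0.9% in these data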;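 further: 0% = DMSO-only wells and 100% = 3 µM delta7-dafachronic acid wells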
DAX1 inh-1 – blocks DAX1 repression of SF-1 activated StAR promoter | HEK293T StAR-luciferase reporter, SF-1/DAX-1 repression relief | inhibition, % at 6.8 µM | 1.1% of 370,000 active;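 active means inhibition above the mean over all tested compounds plus 3 SD, cut at about 3.6% in these data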;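 further: 0% = DAX-1 cells with DMSO and 100% = cells lacking DAX-1 with DMSO; higher inhibition means more luminescence from relief of DAX-1 repression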
DAX1 inh-2 – NR0B1 (DAX1) inhibition | HEK293 Gal4-DAX1 luciferase reporter, luminescence | inhibition, % at 6.75 µM | AID 504766 | 0.99% of 340,000 active;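 active means inhibition above the mean over all tested compounds plus 3 SD, cut at about 4.2% in these data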;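 further: 0% = DAX1-transfected cells with DMSO and 100% = empty-vector control cells with DMSO; inhibition shows as a rise in luminescence from relieved DAX1 repression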
Target sequence (P51843 207-470 limits assumed): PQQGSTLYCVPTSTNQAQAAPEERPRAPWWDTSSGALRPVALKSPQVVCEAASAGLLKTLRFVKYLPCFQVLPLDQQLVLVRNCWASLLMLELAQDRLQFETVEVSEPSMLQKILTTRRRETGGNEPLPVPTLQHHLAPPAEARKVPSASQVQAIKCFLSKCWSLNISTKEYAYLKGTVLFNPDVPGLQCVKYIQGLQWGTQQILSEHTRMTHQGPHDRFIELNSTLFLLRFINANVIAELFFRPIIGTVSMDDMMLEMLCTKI
NR1D1 modulator – modulates human Rev-erb alpha binding to DNA; Rev-erbα–FITC-DNA binding, fluorescence polarization, 90 min; activity, % at 10 µM; 0.79% of 370,000 active; AID 1259318;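 active means activity above about 14%, limit read from the data; passing the limit was not always enough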;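 further: 0% = DMSO wells with 35 nM protein and 100% = DMSO wells with 750 nM protein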
hgDAF12 agonist – hgDAF-12 agonism, primary luciferase screen | HEK293 GAL4-hgDAF12 UAS-luciferase reporter, agonist luminescence; normalized to butyrate control | activation, % at 6.8 µM | 1.8% of 370,000 active;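 active means activation above a cutoff set at the mean of all screened compounds plus 3 SD, cut at about 10% in these data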;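 further: 0% = DMSO wells and 100% = sodium butyrate wells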
hcDAF-12 act – activators of H. contortus DAF-12 nuclear receptor. activation, % at 6.8 µM. 1.4% of 370,000 active. HEK293 hcDAF-12 lit1-tk-luc reporter, luminescence; 0% DMSO, 100% Δ7-dafachronic acid. AID 652067;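 active means activation above the mean of all tested compounds plus 3 SD, cut at about 5.5% in these data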;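 further: 100% = response to 3 µM Δ7-dafachronic acid high control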
* marks the source's active call; other numbers are inactive results; . = no result shown.

SMILES	ssDAF-12 act	DAX1 inh-1	DAX1 inh-2	NR1D1 modulator	hgDAF12 agonist	hcDAF-12 act
NC(=O)C1CCN(C(=S)c2ccc(-c3ccc(Br)cc3)o2)CC1	-0.5	2.2	.	1.6	11.9*	0.3
CC1=C(C(=O)NCCCOC(C)C)C2(CCC(C)CC2)OC1=O (stereo not given)	1.0*	-0.5	2.3	7.3	-0.9	1.0
O=C(O)/C=C/c1cccc2c1OCCO2	-1.6	0.2	7.2*	0.9	0.1	-1.6
CC(=O)N1CCN(c2ccc(N3CCN(Cc4ccccc4)[C@H](C)C3)c(C)c2)[C@H](C)C1	-1.2	-1.0	.	-4.8	3.1	-1.9
COC(=O)c1[nH]c2ccccc2c1NC(=O)CN1CCCCCC1	-0.1	-0.3	-0.6	2.1	-0.3	1.4
C[C@H](CO)N1C[C@H](C)[C@@H](CN(C)C(=O)NC2CCCCC2)OCc2cn(nn2)CCCC1=O	-0.6	0.3	.	1.4	-1.4	-1.3
COC(=O)c1ccc(S(=O)(=O)N2CCC(NC(=O)CCc3ccccc3)CC2)cc1	-0.6	0.7	.	1.2	1.3	-1.0
c1cncc(-c2nc(-c3cccs3)cs2)c1	-0.9	0.5	1.3	-0.7	7.8	6.2*
CCOC(=O)CC[C@@H]1CC[C@]2(CCCN(Cc3nccs3)C2)O1	-1.3	0.8	.	-2.2	-5.4	-1.5
Cc1[nH]c2ccccc2c1C(=O)COC(=O)c1ccc([N+](=O)[O-])s1	1.0*	0.5	-0.9	-3.5	1.4	4.0
COC(=O)c1c(C)c[nH]c1C	-1.2	0.5	5.3*	-5.2	1.8	-0.9
O=C(CSc1nnc(SCc2ccccc2Cl)s1)N/N=C/c1c[nH]c2ccccc12	0.5	0.1	-0.8	-0.6	-0.5	6.4*
COc1ccc(N2CCN(CCNS(=O)(=O)c3c(C(C)C)cc(C(C)C)cc3C(C)C)CC2)cc1	-1.4	-2.6	.	-0.9	-1.9	-4.2
COC(=O)[C@]12C[C@H](CC(=O)NCC34CC5CC(CC(C5)C3)C4)C(=O)N(CCC3=CCCCC3)C1=C[C@H](C1CCCC1)O[C@@H]2C	-1.2	-0.9	.	3.7	-2.0	-1.6
CC(C)C[C@H]1COc2cc(N3CCOCC3)ccc2S(=O)(=O)N1	-1.2	-0.1	.	-5.4	-3.2	-0.8
Brc1ccc2nc(-c3ccco3)c(Cc3ccsc3)n2c1	1.0*	-0.9	.	-15.4	1.1	2.3
CCNC(=O)c1ccc(NC(=O)CC2SC(N3CCCC3)=NC2=O)cc1 (stereo not given)	1.1*	0.1	-0.1	1.0	-0.3	1.9
Cn1cc(Br)c(C(=O)Nc2c(F)c(F)c(F)c(F)c2F)n1	-1.6	0.6	-1.2	-1.2	-2.2	-0.9
CC(=O)Nc1ccc(N/C=C/C(=O)c2ccccc2)cc1	-0.4	1.1	1.8	-0.8	6.3	0.6
C[C@H]1COc2cc(Br)ccc2S(=O)(=O)N1Cc1cn(Cc2ccc(C(F)(F)F)cc2)nn1	-1.5	-0.6	.	-3.1	3.8	-2.3
COc1ccc(C2NC(=S)N(Cc3ccc(Cl)cc3)C(C)=C2C(C)=O)cc1 (stereo not given)	-1.4	-0.4	.	-3.1	-1.0	-1.8
COc1ccc(Cc2c(-c3cccc(Br)c3)nc3cc(C)c(Br)c(C)n23)c(C)c1	0.5	-2.3	.	0.2	-6.7	4.5
CCCC(C)NC(=O)COC(=O)c1cccc(NS(C)(=O)=O)c1 (stereo not given)	-0.4	-0.4	4.6*	0.6	1.9	-0.8
Cc1ccc(-c2nn(-c3ccccc3)cc2/C=N/NC(=O)c2ccc(Br)o2)cc1	-0.7	0.9	1.0	-1.4	1.0	3.1
CC(Cc1cnccn1)NC(=O)c1cc(COc2ccc(F)cc2F)on1 (stereo not given)	-1.1	0.4	0.7	3.2	-2.1	-2.2
SMILES	ssDAF-12 act	DAX1 inh-1	DAX1 inh-2	NR1D1 modulator	hgDAF12 agonist	hcDAF-12 act
OC(c1ccccc1)(c1ccccc1)C1CCN(CCCNc2cccc(OC(F)(F)F)c2)CC1	0.8	-0.1	.	-1.3	0.2	-2.5
CCOC(=O)[C@]12CCCCC/C=C\1N(CCc1ccc(Cl)cc1)C(=O)[C@H]2CC(=O)NCc1cccs1	-0.9	-0.4	.	4.4	0.0	-0.4
COc1cc(OC)c(Nc2cc(C)nc3nc(C)nn23)cc1Cl	-0.9	0.1	7.2*	-2.6	-1.0	-1.9
O=C1CSC(c2cccnc2)N1Cc1ccc(Cl)cc1 (stereo not given)	-1.4	0.1	0.8	-0.7	-1.5	-0.6
O=C(OCC#CCSc1nnc(-c2cccc3ccccc23)o1)c1ccc(SC(F)(F)F)cc1	-1.5	.	.	-5.3	0.3	-2.8
CCOc1ccc(N(CC(=O)Nc2ccc(C)c(C)c2)S(C)(=O)=O)cc1	-0.3	1.3	8.9*	-2.3	7.8	4.3
CCCCC(=O)N(Cc1ccccc1)c1ccccc1C(=O)Nc1cc(OC)ccc1OC	-0.6	-1.0	.	-2.5	0.4	-0.5
Cc1ccccc1NC(=O)CSc1nc2ccccc2o1	-1.2	-0.5	0.3	-1.0	11.0*	-1.0
Cc1ccc(-c2nc3cc(C)c(Br)c(C)n3c2CC(C)(C)C)cc1	1.5*	0.5	.	0.0	6.0	6.5*
Cc1cccc2c(N)c3c(nc12)CCCC3 (tested in a mixture with another compound)	-0.1	0.0	1.8	5.1	2.2	0.5
O=[N+]([O-])c1ccccc1OCCOc1ccccc1[N+](=O)[O-]	-0.2	0.4	3.8	0.2	3.6	4.9
Nc1c(C(=O)O)sc2nc(-c3ccccc3)c3c(c12)CCCC3	-1.6	0.7	-0.8	2.8	-1.8	-2.5
CCOC(=O)c1ccc(NC(=S)Nc2ccccc2)cc1	1.2*	-0.2	0.1	1.6	1.7	0.1
c1ccc(Nc2c(-c3ccco3)nc3ccccn23)cc1	0.1	0.4	-1.1	1.5	-3.9	6.0*
Cc1cc2nc(-c3ccc(F)cc3)c(Cc3ccccc3)n2c(C)c1Br	0.1	-0.8	.	11.5	0.6	5.1
COc1ccc(Cc2c(-c3ccc(Cl)cc3)nc3cc(C)c(Br)c(C)n23)c(C)c1	0.9*	1.1	.	-6.5	13.2*	5.1
Cc1ccc2nc(-c3ccc(NS(=O)(=O)c4ccc(F)c(F)c4)cc3)sc2c1	0.9	5.8*	1.5	-4.1	17.1*	6.4*
CCCCNC(=O)O[C@H]1CC[C@@]23CCCN2C(=O)CCC[C@H]3C1	-1.5	.	.	-0.9	-0.2	-2.0
O=C(NCc1ccco1)Nc1c(Cl)cc(Cl)cc1Cl	-0.7	0.1	.	-2.5	0.4	0.0
O=C(CSc1nnc(-c2ccc(Cl)cc2)n1-c1ccccc1)Nc1ccc2c(c1)OCCO2	-1.1	0.1	.	2.6	0.0	-2.7
c1ccc2oc(C3=NNC(=NC4CC4)SC3)cc2c1	0.4	0.9	2.0	3.7	6.8	6.8*
CC(=O)c1c(C(C)=O)c(C)n(NC(=O)c2ccncc2)c1C	-1.3	-0.6	5.7*	3.9	-1.2	0.0
CCOc1ccc(N=C(/C(C(=O)C(=O)N2CCOCC2)=C(\O)c2ccccc2)c2ccccc2)cc1	0.1	2.1	4.0	-1.0	11.7*	4.1
